In PubChem BioAssay (NCI):
“And” between values parts separate entries of the source, which are not always exact repeats. Identical values can stand only once. Compounds without any hit were thinned out: in the full panel of roughly 83,000, 20% have a hit.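 A percent growth of 40 corresponds to 60% growth inhibition; 0 means no net growth; -100 means all cells died. Active threshold: below 10.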 Unmarked numbers belong to inactive results. The source made the active and inactive calls.

test system: A498 renal; test: NCI-60 one-dose screen, 48 h (100 = growth as untreated, 0 = no growth, -100 = all killed); conditions: 10 µM
Method: Growth inhibition of the A498 human tumor cell line is measured as a screen for anti-cancer activity. Cells are grown in 96 well plates and exposed to the test compound for 48 hours. Compounds are tested at a single concentration, which is 10^-5 M for most compounds. The reported endpoint is percent growth (GI% or GIPRCNT), where numbers from 0 - 100% represent growth inhibition, and numbers from -100% - 0 represent cell death. For example, a value of 40 represents 60% growth inhibition. A value of 0 means no net growth occurred over the course of the experiment. A value of -40 indicates 40% of cells at the beginning of the experiment died by the end of the experiment. A value of -100 means all cells are dead at the end of the experiment.
NCI-60 Human Tumor Cell Lines Screen was performed using the standard one-dose NCI protocol, which is described in more detail at https://dtp.cancer.gov/discovery_development/nci-60/default.htm.
Compounds with GIPRCNT values below 10 were considered active. Activity score was based on GIPRCNT using the following formula: […]
Score is 0 for GIPRCNT values of 100 or above, 50 for GIPRCNT values of 0, and 100 for GIPRCNT values of -100.

Structure (SMILES)	growth
COC(=O)C1C(O)C(C)C(O)C(C)/C=C\C=C(C)C(=O)Nc2c(C)c(OC(C)=O)c3c(c2O)C(=O)C(C)=C2OCOC(=C23)C(C)=CC(C)(O)C(O)C(C)C1O (stereo not given)	102%
NC(Cc1ccccc1)c1ccccc1 (stereo not given)	99.9%
CC12OOC(c3ccccc31)c1c2ccc2ccccc12 (stereo not given)	133%
COc1ccccc1[As]=[As]c1ccccc1OC (stereo not given)	-96.3% (active)
C[CH2][Hg][S]c1ccccc1C(=O)O	18.1%
[Cl][Sn]([c]1ccccc1)([c]1ccccc1)[c]1ccccc1	-91% (active)
CC(Cc1ccc2c(c1)OCO2)NN (stereo not given)	77.2%
Oc1c(I)cc(I)cc1I	97.9%
[O-][n+]1ccccc1S	78.7%
CC(=O)[O][Hg][c]1c(C)c(C)cc(C)c1C	101%
COS(=O)(=O)c1ccccc1	112%
COc1ccc2c(ccc3oc([N+](=O)[O-])cc32)c1	-76.1% (active)
Cn1c(O)c(N=O)c(=O)n(C)c1=O	84.5% and 97%
ClCc1ccc2ccccc2n1	98.1%
O=C(O)c1cc(Cc2ccc(O)c(C(=O)O)c2)ccc1O (tested in a mixture with another compound)	84.7%
C=NCC#N	110%
CC(C)C1(NC(=O)C2CC3c4cccc5[nH]cc(c45)CC3N(C)C2)OC2(O)C3CCCN3C(=O)C(Cc3ccccc3)N2C1=O (stereo not given)	97.5%
COc1cc([C@@H]2c3cc4c(c(O)c3C[C@H]3COC(=O)[C@@H]32)OCO4)cc(OC)c1OC	-29.1% (active)
O=[N+]([O-])/C=C\c1ccc2c(c1)OCO2	96.5%
C/C(=C\c1ccc(Cl)c(Cl)c1)[N+](=O)[O-]	103% and 79.2%

Structure (SMILES)	growth
C/C1=C\[C@H](C)C[C@H](C)OC(=O)C[C@H](c2ccc(O)cc2)NC(=O)[C@@H](Cc2c(Br)[nH]c3ccccc23)N(C)C(=O)[C@H](C)NC(=O)[C@@H](C)C1	-78.8% (active)
O=C(CBr)Nc1ccccc1	108%
COc1ccccc1/C=C/[N+](=O)[O-]	109%
O=[N+]([O-])/C=C/c1ccc([N+](=O)[O-])cc1	19.7% and 126%
COc1cc([N+](=O)[O-])c2ncccc2c1[N+](=O)[O-]	122%
O=C1CCC(=O)N1SC(Cl)(Cl)Cl	127%
O=C1C=Cc2ccccc2C1=O	91.3%
O=C1C(=O)c2ccccc2-c2ccccc21	88.9%
C[C@@H]1C[C@@H]([C@H](O)CC2CC(=O)NC(=O)C2)C(=O)[C@@H](C)C1	17.7%
Cc1cc(C(C)(C)c2ccc(O)c(C)c2)ccc1O	102%
CN(CCCl)c1ccc(/C=C/C2=[N+](C)c3ccccc3C2(C)C)cc1	66.3%
CC/C(=C/c1ccc(OC)cc1OC)[N+](=O)[O-]	76.8%
CC(C)c1cc([N+](=O)[O-])cc([N+](=O)[O-])c1O	108%
C[C@]12CC[C@H]3[C@@H](CCC4=CC(=O)CC[C@@H]43)[C@@H]1CC[C@@H]2OC(=O)N(CCCl)N=O	58%
O=[N+]([O-])c1ccc(N2CCOCC2)c2c1no[n+]2[O-]	-14.1% (active)
C#CC1(O)CCC(C(C)(C)C)CC1 (stereo not given)	99.5%
Cc1cc(C)c(C[N+](C)(C)C)c(C)c1C	8.63% (active)
C=C1C(=O)O[C@@H]2C[C@@H](C)[C@@H]3C=CC(=O)[C@@]3(C)[C@@H](O)[C@H]12	-17.1% (active)
CS(=N)(=O)CCC(N)C(=O)O (stereo not given)	129%
CCOP(=O)(OCC)/C(C#N)=C/c1ccc(Br)cc1	121%
